Results taken from PubChem BioAssay AID588742 (Southern Research Specialized Biocontainment Screening …, 2011).
About 410 (23%) of roughly 1,800 compounds were called active. How the calls were made is not given here. Not all results are given here. Entries with a potency or affinity are not part of this list.

Assay: Vero cell cytotoxicity, cytotoxicity control for flavivirus capping enzyme inhibitors (AID 588742)
Conditions: Vero cells viability, cytotoxicity counter-screen; series mostly up to 40 µM; viability: at the top concentration

Compound	viability
N#CC1C(=O)c2ccccc2C1c1ccccc1 (centres undefined)	90.6% (inactive)
CCCCCCn1c(=O)c(-c2ccccc2)c(O)c2ccccc21	102% (inactive)
CCOc1ccc(/C=C/c2[nH]c(=O)[nH]c(=O)c2[N+](=O)[O-])cc1	118% (inactive)
COc1ccc(S(=O)(=O)CC(=O)c2cc3cc(Br)ccc3oc2=O)cc1	108% (inactive)
COc1ccc(OC)c(/C=C2\SC(=S)N(NS(=O)(=O)c3ccc(C)cc3)C2=O)c1	97.1% (inactive)
O=C(CC(Nc1ccccc1Cl)C(=O)O)c1ccccc1 (centres undefined)	122% (inactive)
CCCOC(=O)c1c(NC(=O)C2C3C=CC(C3)C2C(=O)O)sc2c1CCC(C)C2 (centres undefined)	106% (inactive)
N#CCC(=O)N/N=C/c1ccc(OCC(=O)Nc2ccc(F)cc2)cc1	92.9% (inactive)
COC(=O)C1=C(C(=O)OC)C(c2ccccc2O)c2sc(=O)[nH]c2S1 (centres undefined)	104% (inactive)
O=c1[nH]c(/C=C\c2ccc(O)c(O)c2)nc(O)c1[N+](=O)[O-]	97.7% (inactive)
Cc1c(N=C2C=C(Br)C(=O)C(Br)=C2)c(=O)n(-c2ccccc2)n1C	93.4% (inactive)
Cc1c(N2C(=O)/C(=C3\C(=O)N(CC(=O)O)c4ccccc43)SC2=S)c(=O)n(-c2ccccc2)n1C	108% (inactive)
COc1ccccc1/C=C1\SC(=S)N(NS(=O)(=O)c2ccccc2)C1=O	84.4% (inactive)
COc1ccc(S(=O)(=O)Nc2cc3c4c(c2)C(C)C(=O)N4CCC3)cc1OC (centres undefined)	95.1% (inactive)
CC(=O)N1CCN(c2ccc(NCc3cccc(C)c3)cc2)CC1	94.1% (inactive)
N#C/C(=C\c1ccc(C#N)cc1)C(=O)c1ccccc1	105% (inactive)
O=C1C(=NO)CCc2ccccc21	91.2% (inactive)
O=C1c2ccccc2C(=O)c2c1cccc2N(CCO)CCO	90.7% (inactive)
CCn1c2ccccc2c2cc(NC(=O)c3ccc(Br)o3)ccc21	93% (inactive)
CCCCCCSc1nc(O)c(C2OC(=O)c3c2ccc(OC)c3OC)c(=O)n1-c1ccccc1 (centres undefined)	96.6% (inactive)
c1cc2c(cc1NC1CCCCCC1)OCO2	107% (inactive)
O=C(O)c1[nH]c2ccccc2c1C(c1cc(Cl)cc([N+](=O)[O-])c1O)c1c(C(=O)O)[nH]c2ccccc12	99.4% (inactive)

Compound	viability
O=C(O)c1cc(N/N=C/c2ccc(-c3ccccc3)cc2)ccc1Cl	101% (inactive)
O=C(O)CN1C(=O)/C(=C\c2ccccc2OCc2ccc(Cl)cc2)SC1=S	94.9% (inactive)
O=C(O)CN1C(=O)/C(=C\c2ccccc2OCc2ccccc2)SC1=S	91% (inactive)
O=C(O)CN1C(=O)/C(=C\c2cc([N+](=O)[O-])ccc2OCc2ccccc2Cl)SC1=S	99.2% (inactive)
O=C(O)CCCN1C(=O)/C(=C\c2ccccc2OCc2ccccc2)SC1=S	100% (inactive)
CC1=C/C(=C(\c2cc(C)c(O)c(Br)c2)c2ccccc2S(=O)(=O)O)C=C(Br)C1=O	80.3% (inactive)
Cc1ccc(S(=O)(=O)N2CCC(C(=O)OC(C)C(=O)NC3CCCCC3C)CC2)cc1C (centres undefined)	91.4% (inactive)
CN(C)c1ccc2cc(S(=O)(=O)O)cc(O)c2c1	97.7% (inactive)
Cc1nc2ccccc2c2oc(C(=O)Nc3ccc4c(c3)OCCO4)cc12	92% (inactive)
O=[N+]([O-])c1ccc(S(=O)(=O)Nc2nc(-c3ccccc3)cs2)cc1	103% (inactive)
Cc1cc([N+](=O)[O-])ccc1N1C(=O)c2ccc(C(=O)Nc3ccccc3C(=O)O)cc2C1=O	100% (inactive)
Nc1nn2c(-c3ccccc3)cc(=O)[nH]c2c1N=Nc1ccc(O)cc1	91.5% (inactive)
O=C(O)c1ccc(N=N/C(=N\Nc2ccc(C(=O)O)cc2)c2ccccc2)cc1	98.1% (inactive)
O=C(O)CN1C(=O)/C(=C2\C(=O)N(Cc3ccccc3Cl)c3ccccc32)SC1=S	120% (inactive)
Cc1c(N)cc(N)cc1C(=O)O	105% (inactive)
Cc1ccc(C2c3sc(=O)[nH]c3SC3C(=O)NC(=O)C32)cc1 (centres undefined)	98.6% (inactive)
COc1cccc(/C=C2\SC(=S)N(NS(=O)(=O)c3ccc(C)cc3)C2=O)c1OC	86.8% (inactive)
CC1(C)CC(=O)C(C(c2ccc(Br)cc2)C2C(=O)CC(C)(C)CC2=O)C(=O)C1	96.5% (inactive)
CC1=NN(Cc2ccccc2)C(=O)C1C(c1ccccc1)C(C#N)C#N (centres undefined)	88.9% (inactive)
CCOc1ccccc1NC(=O)CN1C(=O)COc2ccc(S(=O)(=O)N3CCOCC3)cc21	101% (inactive)
Cc1cc(OCC(=O)NC2CCN(Cc3ccccc3)CC2)c2c(C)c(C)c(=O)oc2c1	101% (inactive)
O=C1ON=C(c2cccc([N+](=O)[O-])c2)/C1=C/c1ccc(O)cc1	80.4% (inactive)

Compound	viability
O=C1/C(=C/c2ccc(C(=O)O)cc2)CCC/C1=C\c1ccc(C(=O)O)cc1	114% (inactive)
O=C(O)c1cccc(N2C(=O)C=CC2=O)c1	107% (inactive)
Cc1ccc([C@H]2C(C(=O)O)=CC[C@@H](c3ccc(Cl)c(Cl)c3)N2S(=O)(=O)c2ccc(C)cc2)cc1	84.2% (inactive)
O=C(COc1ccccc1/C=C\c1[nH]c(=O)[nH]c(=O)c1[N+](=O)[O-])Nc1ccccc1	109% (inactive)
CCOC(=O)CC1=NN(c2ccccc2)C(=O)/C1=C\c1ccc(OC)cc1OC	94.6% (inactive)
CCOC(=O)c1c2c(c(=S)n(-c3ccccc3)c1N)CCC2	82.2% (inactive)
O=S(=O)(Nc1nc(-c2sccc2Cl)cs1)c1cc(Cl)ccc1Cl	99.7% (inactive)
Fc1cccc(Cl)c1CNc1ccc(N2CCCC2)cc1	84.4% (inactive)
CCN1C(=NCc2ccccc2)N[C@@H](c2ccccc2)[C@H](C(=O)OC)[C@H]1C	97.6% (inactive)
O=C(Cc1ccc(Br)cc1)Nc1ccc2[nH]ncc2c1	90.6% (inactive)
CN(CCO)c1cc(Sc2nc3ccccc3s2)c2nonc2c1[N+](=O)[O-]	98.6% (inactive)
O=c1cc(-c2ccccc2)[nH]c2[nH]n(-c3ccccc3)c(=O)c12	97% (inactive)
Cc1ccc(C)c(S(=O)(=O)Nc2ccccc2C(=O)Nc2ccc(S(=O)(=O)Nc3ncccn3)cc2)c1	102% (inactive)
O=C(O)c1ccc(Cl)c(S(=O)(=O)Nc2ccccc2C(=O)Nc2ccc(Cl)cc2)c1	94.1% (inactive)
CC(=C\c1ccccc1)/C=C1/SC(=S)N(C(C(=O)O)C(C)C)C1=O (centres undefined)	99.2% (inactive)
Oc1cccc(/C=N/N=C/c2cccc(O)c2O)c1O	86.5% (inactive)
Oc1ccc(/C=N/N2CCCCC2)c(O)c1O	96% (inactive)
Cc1cc(C(=O)N/N=C/c2ccc(O)c(O)c2O)c(C)n1-c1ccccc1	85% (inactive)
CCN(CC)S(=O)(=O)c1cccc(C(=O)N/N=C/c2ccc(O)c(O)c2O)c1	99.8% (inactive)
O=C1N=c2ccccc2=C1c1sc(=S)n(NC(=O)c2cccc(O)c2)c1O	99.3% (inactive)
